mTORC1 inh – Acumen qHTS Assay for Inhibitors of the mTORC1 Signaling Pathway in MEF (Tsc2-/-, p53-/-) Cells: Sytravon | Tsc2-/- p53-/- MEF, phospho-rpS6 immunofluorescence/PI, 24 h | Potency, µM (doses to about 38.3 µM), without a hit: at the highest dose activity change, negative = inhibition, most hits filed as inhibitors | 44,000 tested, 0.78% active;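 further: potency means the concentration at half of the fitted maximal effect; plate controls were DMSO for no effect and rapamycin for full effect; nearly all actives have a fitted effect of over 50% in size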
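Compounds act on Tsc2-/-, p53-/- fibroblasts carrying an empty vector for 24 h before fixation and dual staining for phospho-S6 and DNA (propidium iodide). Values are percentages of cells above a rapamycin-defined pS6/PI threshold.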
TSG101-PTAP inh – qHTS Validation Assay for Inhibitors of HIV-1 Budding by Blocking the Interaction of PTAP/TSG101: Sytravon Library Screen | Fluorescence polarization, FITC-PTAP peptide/Tsg101, 20 min | 44,000 tested, under 10 active | Potency, µM (top dose mostly 115 µM), actives largely listed as inhibitors | AID 1347069, 2019; further: potency means the concentration at half of the fitted maximal effect; 0% is about no effect
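Fluorescence polarization binding of Tsg101 binding domain (10 uM final) to FITC-labeled PTAP-motif peptide (50 nM final) in HEPES pH 7.5/NaCl/Tween 20/EDTA/TCEP buffer; 20 min at r.t. Actives by curve class, <25 µM, efficacy <60% inhibition.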
GALK inhibitor – qHTS Assay for Inhibitors of Human Galactokinase (GALK): NCGC Sytravon Library Screen; P51570; recombinant GALK, Kinase-Glo ATP luminescence, 1 h; Potency, µM (titrated, usually from 57.5 µM), without a hit: at the highest dose activity, negative = inhibition, usual class: inhibitors; 44,000 tested, under 10 active; AID 1347072, 2019;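 further: plate controls were full GALK reaction for no effect and reaction lacking GALK for full effect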
Target sequence (P51570 whole entry, looked up): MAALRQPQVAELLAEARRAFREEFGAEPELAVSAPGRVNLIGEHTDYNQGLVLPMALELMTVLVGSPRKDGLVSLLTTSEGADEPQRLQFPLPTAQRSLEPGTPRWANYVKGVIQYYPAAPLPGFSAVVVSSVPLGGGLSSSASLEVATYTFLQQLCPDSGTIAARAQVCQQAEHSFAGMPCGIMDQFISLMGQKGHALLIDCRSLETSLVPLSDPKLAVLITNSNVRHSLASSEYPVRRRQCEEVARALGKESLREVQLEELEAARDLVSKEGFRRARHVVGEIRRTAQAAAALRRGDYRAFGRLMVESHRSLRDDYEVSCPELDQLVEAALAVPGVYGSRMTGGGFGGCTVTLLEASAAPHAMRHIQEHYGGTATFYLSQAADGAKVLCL
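Luminescent ATP-depletion readout (Kinase-Glo Plus, 10 min) after 1 h RT reaction of 5 nM GALK, 35 uM ATP, 100 uM galactose, pH 8.0 HEPES buffer. Decreased kinase activity scored as inhibition.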
S16 F2sN tox – Cell viability qHTS assay in S16 Pmp22-F2sN cells; S16 Pmp22-F2sN Schwann cells viability, CellTiter-Glo, 24 h; Potency, µM (doses to about 57.5 µM), for the others: top-dose activity change, negative = cytotoxicity, most hits filed as cytotoxic; 43,000 tested, 0.48% active; further: potency means the concentration at half of the fitted maximal effect; on the % scale 0 is the no-effect control and ±100 the full control effect; nearly all actives have a fitted effect of over 65% in size
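S16 Schwann cells carrying the Pmp22-F2sN reporter, seeded in 1536-well format, were exposed to library compounds for 24 h at 37C. Viability was read as CellTiter-Glo luminescence after 15 min at room temperature.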
PMP22 txn prim – Cell-based coincidence reporter assay to measure PMP22 gene transcription in S16 Pmp22-F2sN cells - Primary screen; S16 Pmp22-F2sN Schwann cells (luciferase reporters placed in the Pmp22 gene), FLuc/NLuc coincidence luminescence, 24 h; Potency, µM (doses to about 57.5 µM), without a hit: at the highest dose activity change, negative = inhibition, hits mostly inhibitors; 43,000 tested, 2% active; active means clear falling dose curves in both reporters; inconclusive means both reporters move, but less clearly or upward; inactive means either reporter flat; the % is the NLuc reporter signal; further: potency means the concentration at half of the fitted maximal effect; on the % scale 0 is the no-effect control and ±100 the full control effect
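qHTS, 1536-well. Cells seeded, compounds added by pin tool, 24 h 37C. Nano-Glo reagent 1 (lysis/FLuc), 10 min RT, read; Stop&Glo, 10 min RT, read NLuc.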
* marks the source's active call; other numbers are inactive results; i = inactive; ? = inconclusive; . = no result given. Most compounds without a hit are left out; they make up all but 2.8% or so of the library. Unless noted, the call rests on the fitted dose curve; in most records, active means well fitted curve in the direction sought with a large enough effect; inconclusive means small, poorly fitted or top-dose-only effect, or another doubt; inactive means no such curve, though single readings can be large; an effect the other way counts as inactive or inconclusive.

SMILES	mTORC1 inh	TSG101-PTAP inh	GALK inhibitor	S16 F2sN tox	PMP22 txn prim
COc1ccccc1Nc1nn2c(=O)c3ccc(C(=O)NCc4ccc(F)cc4)cc3nc2s1	-10.1%	i	2.4%	14.1µM*	4.59µM*
COc1ccc(S(=O)(=O)c2c(Nc3ccccc3F)sc(C(=O)c3cccc(OC)c3)c2N)cc1	-26.7%	i	0.3%	?	4.01µM*
CCCSc1ncc(Cl)c(C(=O)Nc2sc3c(c2C(N)=O)CCCC3)n1	-11.0%	i	-10.8%	-3.0%	-8.0%
CCNC(=O)c1c(NC(=O)c2nc(S(=O)(=O)CC)ncc2Cl)sc2c1CCCC2	?	i	-0.1%	4.47µM*	4.47µM*
Cc1cc(C)cc(NC(=O)Cn2c(=O)oc3cc(S(=O)(=O)N4CCCC4)ccc32)c1	-9.1%	i	-3.3%	15.5%	-27.5%
CCc1c(C)sc2c1CCN(Cc1ccccc1)C2c1ccccc1 (configuration not stated)	4.4%	i	-4.0%	?	5.75µM*
CCN1CCN(C(c2cccc(OC)c2)c2c(O)cc(C)n(Cc3ccco3)c2=O)CC1 (configuration not stated)	-26.8%	i	-0.7%	15.1%	3.4%
CCc1nn(CC(=O)NCc2ccccc2Cl)c(=O)c2cccn12	2.61µM*	i	-12.4%	2.3%	3.1%
Cc1c(C(=O)OC2CCCCCC2)[nH]c2c1C(=O)CC(c1ccccc1Cl)C2 (configuration not stated)	-24.5%	i	2.7%	-21.8%	?
CCc1cccc(NC(=O)c2ccc3c(=O)n4nc(Nc5ccccc5OC)sc4nc3c2)c1	-8.8%	i	-1.0%	?	4.47µM*
CCOc1ccc(NC(=O)c2c(NCc3cccnc3)sc3c2CCC(C)C3)cc1 (configuration not stated)	-16.5%	i	-0.3%	-2.6%	?
COc1ccccc1CN1C(=O)C(=O)c2cccc(C)c21	-2.1%	i	-2.5%	?	-71.4%
O=C(Cn1c(=O)n(Cc2ccccc2)c(=O)c2sc3ccccc3c21)Nc1ccccc1	-12.5%	i	7.2%	-13.4%	?
CCCCN(CCCNC(=O)c1cc(Nc2ccc(OC)cc2OC)nc2ccccc12)Cc1ccccc1	-21.3%	i	1.7%	-21.8%	?
COc1ccc(Cl)cc1NC(=O)c1c(NCc2cccnc2)sc2c1CCC(C)C2 (configuration not stated)	5.85µM*	i	0.6%	?	?
Cc1ccc(C(=O)Nc2ccc3nc(SCC(=O)N4CCc5ccccc54)sc3c2)cc1	-6.3%	i	-5.3%	4.9%	-41.7%
CN1CCN(C(CNC(=O)C(=O)Nc2cccc(Cl)c2)c2ccc3c(c2)OCO3)CC1 (configuration not stated)	16.5µM*	i	-5.0%	?	?
CC(=O)Nc1cccc(NC(=O)c2cc3c(=O)n4cccc(C)c4nc3n2C)c1	-8.5%	i	-0.5%	8.0%	6.0%
Cc1cccc(-n2nnnc2S(C)(=O)=O)c1	0.414µM*	i	0.0%	5.01µM*	6.7µM*
COc1cccc(CNC(=O)CN2C(=O)CSc3ccc(S(=O)(=O)N(C)C)cc32)c1	0.0%	i	1.1%	4.9%	-14.7%
COc1ccccc1N1CCN(C(=O)c2oc3ccccc3c2NC(=O)C(C)Oc2ccccc2)CC1 (configuration not stated)	6.1%	i	0.2%	2.4%	?
COc1ccc(NC(=O)CCCS(=O)(=O)c2nc(-c3ccc(OC)c(OC)c3)cc(C(F)(F)F)n2)cc1OC	11.7µM*	i	4.2%	4.47µM*	4.47µM*
CCc1c(C)sc2c1CCN(Cc1ccccc1C#N)C2c1ccccc1 (configuration not stated)	2.9%	i	3.3%	-29.7%	?
Cc1cc(C)n(CC(=O)Nc2cc(F)ccc2F)c(=O)c1C#N	4.1%	i	-1.2%	12.6%	14.1%
Cc1cc(OCC(=O)NCC2(N3CCN(C)CC3)CCCCC2)cc(C)c1Cl	5.85µM*	i	6.2%	?	?
SMILES	mTORC1 inh	TSG101-PTAP inh	GALK inhibitor	S16 F2sN tox	PMP22 txn prim
CCOC(=O)N1CCc2c(sc3c2c(=O)n(-c2ccc(Cl)cc2)c(=O)n3CC(=O)Nc2ccccc2)C1	1.4%	i	-11.5%	12.6µM*	?
CC(=O)N1CCc2c(sc3c2c(=O)n(-c2ccc(C)cc2)c(=O)n3CC(=O)Nc2ccccc2)C1	-10.6%	i	?	-4.0%	-32.5%
CCOc1ccc(S(=O)(=O)NCCc2sc3nc(-c4ccc(C)cc4)nn3c2C)cc1	-1.2%	i	1.9%	20µM*	?
COc1cc(C(=O)n2nc(C)c(Sc3ccc(Cl)cc3)c2C)cc(OC)c1OC	10.4µM*	i	0.3%	13.4%	-4.3%
Cc1cc(C)cc(N(CC(=O)NCCc2ccc(Cl)cc2)S(=O)(=O)c2c(C)noc2C)c1	0.1%	i	-0.5%	7.8%	?
COc1ccc(-c2cc(C(F)(F)F)nc(S(=O)(=O)CCCC(=O)Nc3ccccc3C(F)(F)F)n2)cc1OC	18.5µM*	i	-4.9%	?	?
COc1ccccc1Nc1c2c(nc3ccc(NC(=O)c4cccc(OC)c4OC)cc13)CCCC2	16.5µM*	i	5.0%	?	?
COc1ccc(-c2cc(C(F)(F)F)nc(S(=O)(=O)CCCC(=O)Nc3cccc(O)c3)n2)cc1OC	?	i	0.7%	8.91µM*	5.97µM*
CCCNC(=O)c1ccc(-n2c(-c3ccccc3)cc3c2CCC(C)C3)cc1 (configuration not stated)	?	i	-2.1%	25.3%	?
COc1ccc2cc(CNc3ccccc3)c(=O)n(CC(=O)Nc3ccc(C)cc3C)c2c1	7.36µM*	i	-8.6%	-11.3%	-17.6%
COc1ccc(-c2cc3nc(C)c(CCC(=O)N4CCN(c5ccccc5F)CC4)c(C)n3n2)c(OC)c1	1.3%	i	0.0%	18.0%	?
CCCOc1ccc(C(=O)Nc2ccc(NC(=O)c3ccccc3)c(Br)c2)cc1	18.5µM*	i	1.1%	?	?
CC(=O)c1ccc(S(=O)(=O)Nc2cccc(-c3ccc(N4CCCC4)nn3)c2)cc1	-0.4%	i	-0.5%	.	.
COCCCNC(=O)c1c(NC(=O)c2nc(S(C)(=O)=O)ncc2Cl)sc2c1CCCC2	-29.4%	i	9.6%	3.55µM*	1.96µM*
COCCCN(Cc1ccco1)C(=O)c1cc2c(s1)-c1ccccc1OC2	-6.6%	i	-3.8%	-0.9%	?

Screening results (PubChem)
